# Bioassay records (PubChem BioAssay)
# Most compounds without a hit are left out; they make up all but 2.4% or so of the library.
# GLS inhibitor: qHTS for Inhibitors of Glutaminase (GLS). Potency, µM (doses to about 45.5 µM), for the others: at the top dose activity change, negative = inhibition, actives largely listed as inhibitors. 410,000 tested, 0.21% active. GLS enzymatic activity, qHTS titration. Glutaminase kidney isoform, mitochondrial (Homo sapiens), O94925; further: potency means the concentration at half of the fitted maximal effect; on the % scale 0 is the no-effect control and ±100 the full control effect
# Target sequence (O94925 whole entry, looked up, canonical isoform): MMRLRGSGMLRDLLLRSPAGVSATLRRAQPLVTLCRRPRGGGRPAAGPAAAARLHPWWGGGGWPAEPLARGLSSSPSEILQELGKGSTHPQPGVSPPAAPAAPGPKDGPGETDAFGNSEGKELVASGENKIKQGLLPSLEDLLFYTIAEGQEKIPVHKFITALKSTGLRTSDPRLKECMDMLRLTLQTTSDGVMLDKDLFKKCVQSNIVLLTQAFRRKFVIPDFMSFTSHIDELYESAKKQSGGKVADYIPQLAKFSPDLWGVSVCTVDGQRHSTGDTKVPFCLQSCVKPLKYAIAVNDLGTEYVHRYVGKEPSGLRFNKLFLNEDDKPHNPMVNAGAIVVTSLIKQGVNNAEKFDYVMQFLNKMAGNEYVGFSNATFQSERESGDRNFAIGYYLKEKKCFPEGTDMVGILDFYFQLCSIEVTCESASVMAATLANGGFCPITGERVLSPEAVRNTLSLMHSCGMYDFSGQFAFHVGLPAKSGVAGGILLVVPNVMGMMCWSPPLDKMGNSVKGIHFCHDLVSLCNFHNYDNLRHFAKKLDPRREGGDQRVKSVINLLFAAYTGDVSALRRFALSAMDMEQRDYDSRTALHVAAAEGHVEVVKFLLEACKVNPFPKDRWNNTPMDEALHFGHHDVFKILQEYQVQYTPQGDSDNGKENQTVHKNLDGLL
#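 Two-point fluorescence kinetic (t0, 30 min RT) for hKGA; glutamate detected via glutamate oxidase–HRP–Amplex Red. Substrate: 1 mM L-glutamine solution; buffer 45 mM KH2PO4, pH 8.2.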
# POLB inh: qHTS Assay for Inhibitors of DNA Polymerase Beta; Pol beta primer extension/strand displacement, fluorescence kinetic; Potency, µM (highest dose often 114 µM), for inactives: at the highest dose activity change, negative = inhibition, usual class: inhibitors; 340,000 tested, 1.3% active; AID 485314, 2010; further: potency means the concentration at half of the fitted maximal effect; on the % scale 0 is the no-effect control and ±100 the full control effect
#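 Preincubation: enzyme (10 nM) with compound, 15 min, RT. Reaction: substrate added to 50 nM final. Reads: 0 and 10 min. Analysis: normalized, Hill fit.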
# Pol kappa inh-1: qHTS for Inhibitors of Polymerase Kappa. DNA polymerase kappa (Homo sapiens), Q9UBT6. purified Pol kappa, fluorescent DNA synthesis assay, 10 min. Potency, µM (series often up to 107 µM), for inactives: at the top dose activity, negative = inhibition, usual class: inhibitors. 400,000 tested, 0.53% active. AID 588579, 2011; further: potency means the concentration at half of the fitted maximal effect; on the % scale 0 is the no-effect control and ±100 the full control effect
#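 Enzyme at 10 nM met test compounds for 15 min at room temperature. Substrate addition (50 nM final) began the reaction, which was monitored by fluorescence at 0 and 10 min.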
# POLI inh: qHTS for Inhibitors of Polymerase Iota; Pol iota fluorescent replication assay, 10 min; Potency, µM (highest dose often 115 µM), for the others: top-dose activity, negative = inhibition, hits mostly inhibitors; 390,000 tested, 1% active; AID 588590, 2011; further: potency means the concentration at half of the fitted maximal effect
#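 Fluorescent replication assay read twice, at 0 min and 10 min after adding 50 nM (final) substrate. Enzyme (10 nM) and compounds were first incubated 15 min at room temperature; enzyme-free buffer wells were negative controls.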
# Pol eta inh-1: qHTS for Inhibitors of Polymerase Eta; Potency, µM (highest dose often 114 µM), for the others: at the top dose activity change, negative = inhibition, actives largely listed as inhibitors; 390,000 tested, 1.2% active; DNA polymerase eta (Homo sapiens), Q9Y253; recombinant Pol eta, fluorescent DNA replication assay; further: potency means the concentration at half of the fitted maximal effect; on the % scale 0 is the no-effect control and ±100 the full control effect
#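 Fluorescent replication assay: 50 nM final substrate added after a 15 min room-temperature compound preincubation with 10 nM enzyme. Signal taken at 0 min and again at 10 min.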
# APEX1 inh: qHTS Assay for Inhibitors of the Human Apurinic/apyrimidinic Endonuclease 1 (APE1) | Potency, µM (doses to about 65.8 µM), for the others: at the top dose activity change, negative = inhibition, hits mostly inhibitors | 350,000 tested, 0.35% active | recombinant APE1, TAMRA/BHQ-2 abasic DNA cleavage fluorescence;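 further: potency means the concentration at half of the fitted maximal effect; plate controls were vehicle for no effect and reference inhibitor for full effect; nearly all actives have a fitted effect of over 55% in size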
#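 Quantitative HTS: incision of a TAMRA/BHQ-2 double-stranded substrate bearing a tetrahydrofuran abasic site by 0.75 nM APE1 raises fluorescence. Substrate 50 nM final, added after 15 min compound preincubation at room temperature; progress as third-minus-first kinetic read difference.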
# GALK confirm: Confirmation Assay for Inhibitors of Human Galactokinase (GALK); shares compounds with Pol eta inh-1; purified GALK, Kinase-Glo ATP depletion luminescence; Potency, µM (titrated, usually from 115 µM), inactives show at the top dose activity, negative = inhibition, most hits filed as inhibitors; 150 tested, 70% active
# GALK redox cs: Confirmatory Assay for Inhibitors of Human Galactokinase (GALK): Phenol-HRP redox assay counterscreen; 150 tested, 40% active; Potency, µM (highest dose often 115 µM), inactives show at the highest dose activity change, negative = H2O2 signal, most hits filed as inhibitors; shares compounds with Pol eta inh-1; AID 2035, 2009; Phenol red-HRP H2O2 redox cycling, absorbance 600 nm
# HEK293 viability: Secondary Assay for Inhibitors of Human Galactokinase (GALK): HEK-293 Cell Viability Assay; HEK-293 viability, ATP luminescence (CellTiter-Glo), 24/48 h; AID 2547, 2010; Potency, µM (top dose mostly 46.1 µM), for inactives: at the highest dose activity change, negative = cytotoxicity, usual class: inhibitors; 170 tested, 10% active; shares compounds with Pol eta inh-1; further: potency means the concentration at half of the fitted maximal effect; on the % scale 0 is the no-effect control and ±100 the full control effect
# Pol kappa inh-2: qHTS for Inhibitors of Polymerase Kappa: Confirmatory Assay for Cherry-picked Compounds; AID 720501, 2013; Potency, µM, hits mostly inhibitors; 920 tested, 76% active; purified Pol-kappa, fluorescent strand-displacement substrate; shares compounds with Pol eta inh-1; further: potency means the concentration at half of the fitted maximal effect
# Pol eta inh-2: qHTS for Inhibitors of Polymerase Eta: Confirmatory Assay for Cherry-picked Compounds; Potency, µM, usual class: inhibitors; 2,600 tested, 64% active; shares compounds with Pol eta inh-1; Pol eta primer extension, TAMRA/BHQ fluorescence, 10 min; further: potency means the concentration at half of the fitted maximal effect
# Active calls of the source: *; ? = inconclusive; nt = no result shown; [ ] = another dose, or the depositor's remark. The call rests on the fitted dose curve; in most records, active means well fitted curve in the direction sought with a large enough effect; inconclusive means small, poorly fitted or top-dose-only effect, or another doubt; inactive means no such curve, though single readings can be large; an effect the other way counts as inactive or inconclusive.
SMILES,GLS inhibitor,POLB inh,Pol kappa inh-1,POLI inh,Pol eta inh-1,APEX1 inh,Pol eta inh-2,others
Cc1ccc(SCC(=O)Nc2cccc(NC(=O)c3ccco3)c2)cc1,0.6%,17.4%,-2.3%,?,-9.9%,-7.3%,nt,
O=C1CCCN1C(=O)CSc1ncnc2sccc12,24.0%,nt,-44.0%,44.7µM*,20µM*,-6.7%,75.7*,Pol kappa inh-2=?
Cc1cc(NC(=O)c2cc(S(=O)(=O)N3CCCCC3)ccc2C)no1,-2.1%,nt,?,?,22.4µM*,?,?,
O=C(ONc1ccc(N=NC(=O)c2ccccc2O)cc1)c1ccccc1,-4.2%,9.3%,-6.7%,7.9%,50.1µM*,0.9%,?,
Oc1ccc(N=Nc2ccccc2-c2nn[nH]n2)c(O)c1,20.0%,31.6µM*,16.1%,11.4%,22.4µM*,-12.0%,53.6*,
CCc1ccc(N=C2NC(=O)/C(=C/c3ccc(OCC(=O)O)cc3)S2)cc1,-4.5%,39.8µM*,?,?,44.7µM*,?,nt,Pol kappa inh-2=?
COc1ccc(C2=Nn3c(nnc3-c3ccccc3Cl)SC2)cc1OC1CCCC1,18.4%,nt,?,-29.0%,-4.0%,24.0%,nt,Pol kappa inh-2=16.8*
O=C(O)c1cc(S(=O)(=O)N2CCN(S(=O)(=O)c3ccc4ccccc4c3)CC2)ccc1Br,-14.6%,nt,-36.2%,?,17.8µM*,-15.1%,47.8*,Pol kappa inh-2=16.8*
O=C1NCCN(CC2CCN(CCc3ccc(Cl)c(Cl)c3)CC2)C1=O,10.0%,nt,-24.7%,-29.1%,?,nt,nt,
Cc1ccc(-c2csc(NC(=O)/C=C/c3ccco3)c2C(=O)O)cc1,18.6%,28.2µM*,50.1µM*,?,28.2µM*,?,?,
COc1ccc(C2=NN(c3nc(-c4ccccc4)c(CC(=O)O)s3)C(c3ccco3)C2)cc1 (stereo unspecified),11.3%,22.4µM*,?,?,28.2µM*,-5.3%,?,Pol kappa inh-2=15*
CCCc1cc(=O)[nH]c(SCC(=O)Nc2sc3c(c2C#N)CCC(C)C3)n1 (stereo unspecified),-2.7%,17.8µM*,79.4µM*,50.1µM*,25.1µM*,-1.8%,?,
C=CCOc1ccc(C(c2c(C(=O)O)[nH]c3ccccc23)c2c(C(=O)O)[nH]c3ccccc23)cc1,81.4%,20µM*,79.4µM*,17.8µM*,31.6µM*,15.8%,?,Pol kappa inh-2=?
O=C(Nc1ccc(S(=O)(=O)Nc2nccs2)cc1)c1ccc(F)cc1,-0.5%,-13.7%,-10.1%,106.1%,-15.7%,3.1%[12.4 µM],nt,
CC1(OC(=O)C2CCCC2)C(=O)C=C2C=C(C3CC3)OC=C2C1=O (stereo unspecified),nt,nt,nt,nt,nt,0.8%,nt,
O=[N+]([O-])c1c(Nc2ccccn2)cc(Cl)c2nonc12,0.0%,?,?,?,?,-3.6%,53.6*,
O=C(c1ccc(Cl)cc1)N1CCCC(C(=O)N2CCc3ccccc3C2)C1 (stereo unspecified),-2.4%,7.7%,-11.6%,-8.5%[58.9 µM],-18.8%,1.3%,nt,
COc1ccc(NC(=S)N2CCN(c3ccccc3)CC2)c(OC)c1,15.9%,?,8.4%,3.1%,-15.9%,-6.5%,nt,
CCc1ccc(-n2c(=O)c3c(C)c(C(=O)N(C)C)sc3n(Cc3ccccc3C#N)c2=O)cc1,-1.4%,-1.5%,-8.4%[60.1 µM],-8.7%,15.4%,nt,nt,
CC(C)OC(=O)C(C(=O)C(F)(F)F)c1cc(NS(=O)(=O)c2ccc3ccccc3c2)c2ccccc2c1O (stereo unspecified),23.0%,-6.1%,-15.2%,?,?,-2.1%,nt,GALK confirm=?;GALK redox cs=-0.9%;HEK293 viability=-14.4%
CC(C)(C)OC(=O)CC(S(=O)(=O)c1ccccc1)S(=O)(=O)c1ccccc1,-3.6%,nt,nt,nt,-23.0%,nt,nt,
COc1ccc2nc(N3C(=O)/C(=C/c4ccccc4)NC3=S)sc2c1,19.0%,?,-2.1%,-11.1%,31.6µM*,6.4%,nt,Pol kappa inh-2=?
O=C(NCCn1cc(SCc2ccc(Br)cc2)c2ccccc21)c1cccs1,-1.0%,-1.2%,-0.3%,8.2%,-23.3%,nt,nt,
Nc1ccc(S(=O)(=O)c2cc(O)c3ccccc3c2O)cc1,?,nt,-16.5%,?,39.8µM*,nt,?,Pol kappa inh-2=84.4*
NNC(=O)c1cc(NS(=O)(=O)c2cccs2)cc(NS(=O)(=O)c2cccs2)c1,8.6%,nt,?,39.8µM*,20µM*,-15.9%,?,
O=C(Cn1c(=O)oc2cc(S(=O)(=O)NCc3ccccc3)ccc21)NCc1ccc(Cl)cc1,3.1%,-3.2%,-13.4%[60.1 µM],-5.5%,5.1%,nt,nt,
COc1cc(/C=C2/C(=O)NN(c3ccc(Cl)c(Cl)c3)C2=O)cc([N+](=O)[O-])c1O,?,20µM*,-85.8%,17.8µM*,20µM*,-20.9%,30.1*,GALK confirm=33.5µM*;GALK redox cs=-2.8%;HEK293 viability=13.1%
CNC(=O)c1c[nH]c2ccc(S(=O)(=O)Nc3cccc(Cl)c3C)cc2c1=O,6.2%,31.6µM*,?,?,?,-7.9%,?,Pol kappa inh-2=21.2*
Cn1ccnc1SCC(=O)c1ccc(C#N)cc1,?,-1.7%,-4.0%,59.7%,-17.6%,7.4%,nt,
